These results are taken from PubChem BioAssay (EPA / NIEHS).

The source made the active and inactive calls. Rule for the calls: active = hit-call score of the fitted dose curve at least 0.9, where 1 is the maximum; inactive = score below 0.9.

The nature of the assay: ATG_TGFb_CIS: Attagene CIS-FACTORIAL HepG2 Assay for human Transforming Growth Factor (TGF) (AID 2282967). Conditions: HepG2 Attagene CIS TGFb reporter, mRNA transcription; actives raise or lower the signal. As for the experimental part:
ATG_CIS is a cell-based, multiplexed-readout assay that uses HepG2, a human liver cell line, with measurements taken at 24 hours after chemical dosing in a 24-well plate.ATG_TGFb_CIS is one of 52 assay component(s) measured or calculated from the ATG_CIS assay. It is designed to make measurements of mRNA induction, a form of inducible reporter, as detected with fluorescence intensity signals by Reverse transcription polymerase chain reaction (RT-PCR) and Capillary electrophoresis technology.Data from the assay component ATG_TGFb_CIS was analyzed into 1 assay endpoint. This assay endpoint, ATG_TGFb_CIS, was analyzed with bidirectional fitting relative to DMSO as the negative control and baseline of activity. Using a type of inducible reporter, measures of mRNA for gain or loss-of-signal activity can be used to understand the reporter gene at the transcription factor-level as they relate to the gene TGFB1. Furthermore, this assay endpoint can be referred to as a primary readout, because this assay has produced multiple assay endpoints where this one serves a reporter gene function. To generalize the intended target to other relatable targets, this assay endpoint is annotated to the growth factor intended target family, where the subfamily is transforming growth factor beta.
Human liver HepG2 cells are transiently transfected with multiple reporter transcription units (MRTUs) in 6-well plates using FuGene 6 reagent (Roche; 3 ml FuGene/1 mg DNA). The MRTU constructs are regulated by a cis-regulating element (promoter). […] A major difference between the CIS and TRANS system is that in CIS activities of endogenous TFs are measured, whereas the TRANS assay evaluates changes in activities of exogenous, chimeric NR-Gal4 proteins. […] At the end of 24 hour incubation, total RNA was isolated using TriZol reagent (Invitrogen). The isolated RNA is then reverse-transcribed using oligo(dT) primer and Mo-MLV reverse transcriptase (Invitrogen) with DNAse I (Ambion) treatment for 30 min. The one-tenth of the produced cDNA was amplified by PCR using Taq DNA polymerase (Invitrogen) and two reporter sequence-specific primers. The PCR products were fluorescently labeled by primer extension with 6-arboxyfluorescein (6-FAM) 5'-labeled reporter sequence-specific primer (2 min at 95 C, 20 s at 68 C and 10 min at 72 C) and these products were digested with 5U of HpaI (New England Biolabs) for 2h at 37 C. The fragments were purified using Qiaquick PCR columns (Qiagen), analyzed on an ABI 3130xL genetic analyzer (Applied Biosystems) with peak positions identified by using a set of X-rhodamine (ROX)-labeled MapMarker1000 molecular weight standards (BioVentures). The raw capillary electrophoresis data was processed using Attagraph software (Attagene).
For the compound `CCC(C)C(=O)OC` (stereo not given), the compound was classed as inactive.
In the case of `Clc1cc(Cl)c(Cl)c(Cl)c1Cl`, the AC50 is 100 µM (active).
On to `CC(=O)OCc1ccccc1`, for which the outcome was inactive.
As to `C=CC(=O)OCC(C)OCC(C)OCC(C)OC(=O)C=C` (stereo not given), the AC50 was 143 µM (active).
On to `CCNc1nc(NC(C)(C)C)nc(OC)n1`, for which the call was inactive.
For `CC1(C)C(=O)N(CO)C(=O)N1CO`, the compound was classed as inactive.
In the case of `CCN(CC)c1cccc(C)c1`, the compound was called inactive.
Same read-out and setting: with `O=C(O)CC(C(=O)O)S(=O)(=O)O` (stereo not given) the entry was “inactive”; with `CCCCCCOC(=O)CCCCC(=O)OCCCCCC`, “inactive”; with `C=Cc1cccc(C)c1`, “inactive”.
Same read-out and setting: in the case of `CC(=O)c1ccccc1O` it was “inactive”; in that of `O=C(O[C@@H]1Cc2c(O)cc(O)cc2O[C@@H]1c1cc(O)c(O)c(O)c1)c1cc(O)c(O)c(O)c1`, “inactive”; in that of `CC1=CCC2CC1C2(C)C` (stereo not given), “inactive”.
Same read-out and setting: with `CC(C)OC(=O)c1ccccc1` the entry was “inactive”.
Consider `COC(OC)(C(=O)c1ccccc1)c1ccccc1`, for which the AC50 was 138 µM (active).
Regarding `CCCC1CCCC(=O)O1` (stereo not given), the call was inactive.
Same read-out and setting: with `CCCCCC[C@@H](O)C/C=C\CCCCCCCC(=O)OCC(O)CO` (stereo not given in full) the entry was “inactive”; with `C=CC(=O)NC(C)(C)C`, “inactive”; with `CC1=CP(=O)(c2ccccc2)CC1` (stereo not given), “inactive”.
Same read-out and setting: with `c1ccc2cnccc2c1` the entry was “inactive”; with `Nc1nc(N)nc(-c2ccccc2)n1`, “inactive”.
Still for that read-out and setting: with `CC(C)=CCCC(C)=CC#N` the entry was “inactive”.
With `CCC(C)(O)CCCC(C)C` (stereo not given), the call was inactive.
As for `c1ccc(-c2nc3ccccc3[nH]2)cc1`, the outcome was inactive.
Same read-out and setting: with `Cn1ccnc1` the entry was “inactive”.
`CC/C=C\C/C=C\C/C=C\CCCCCCCC(=O)OC`: the AC50 was 100 µM (active).
With `CO[Si](CCCS)(OC)OC`, the compound was classed as inactive.
As to `CCc1cccc(C)c1N`, the outcome was inactive.
On the same count and under the same terms, in the case of `Nc1ncnc2nc[nH]c12` it was “inactive”.
On the same count and under the same terms, in the case of `CCCCCCCC(=O)OCC` it was “inactive”.
Same read-out and setting: with `COCC(=O)O` the entry was “inactive”; with `O=C(Cl)c1ccc(C(=O)Cl)cc1`, “inactive”.
In the case of `CCCCCCCC(=O)OCC(COC(=O)CCCCCCC)OC(=O)CCCCCCC`, the result was inactive.
Same read-out and setting: with `CC(C)(c1ccccc1)c1ccc(Nc2ccc(C(C)(C)c3ccccc3)cc2)cc1` the entry was “inactive”; with `CCCCCCCCCCCC(=O)OCC`, “inactive”.
On the same count and under the same terms, in the case of `O=C(O)c1ccc2c(c1)C(=O)OC2=O` it was “inactive”.
In the case of `O=C(O)c1cc(O)c2ccccc2c1O`, the AC50 was 33.4 µM (active).
With `O=C(O)/C=C/c1ccccc1`, the compound was classed as inactive.
The same measure, in the same setting: with `CC(C)c1cccc(C(C)C)c1N` the entry was “inactive”.
Consider `CC(CC(C)C)=NO`, for which the call was inactive.

By AC50 is commonly meant the concentration at which the activity in the assay is half-maximal.
